Laboratory results as given in PubChem BioAssay AID720525 (National Center for Advancing Translational Sciences (NCATS), 2013).
Records with an inconclusive call do not appear. Calls of active or inactive are those of the source. Calls follow the shape of the dose curve; as a rule, active = well fitted activation curve with a large enough effect; inconclusive = small, poorly fitted or top-dose-only effect; inactive = no such curve, though single readings can be large or run the other way.

test: qHTS Assay for NPC1 Promoter Activators: Hit Validation Using Firefly Luciferase Read-Out for Rab9; conditions: Huh7 Rab9 promoter firefly luciferase reporter, 24 h; series mostly up to 46.1 µM
From the text: Niemann Pick Type C (NPC) is a rare neurodegenerative lipidosis that is characterized by lipid storage in the endosomal/lysosomal system. Treatment modalities for this devastating disease are currently non-existent due to the severe obstacles associated with accessing the central nervous system with proteins or genes. The majority of mutations causing NPC disease are missense mutations that are distributed throughout the length of the NPC1 protein, with the most prevalent being the I1061T allele. Although NPC1 mutant proteins may be functional, they are typically trapped in the ER due to misfolding. […] We have developed and optimized a cell based renilla luciferase reporter assay in 1536 well format for the identification of up-regulators of the mutant Rab9 promoter. This assay presents data on the validation of hits from the primary screen, which used a firefly luciferase read-out. NIH Chemical Genomics Center [NCGC] NIH Molecular Libraries Probe Production centers Network [MLPCN] MLPCN Grant: MH089375 Assay Submitter (PI): Yiannis A. Ioannou
Huh7 cells stably expressing NPC promoter-luciferase will be seeded at 1,500 cells/well in 5 uL in 1,536-well white opaque plates with 23 nL/well of compound in DMSO solution. The assay plates will be incubated at 37 deg C for 24 hours, after which 3 uL/well BriteLite plus luciferase detection reagent mixture (Perkin Elmer) will be added. Luminescence signal will be measured in a ViewLux plate reader (Perkin Elmer) after a 10 minute incubation at the room temperature.

Potency, inactive:
COc1ccc(-c2csc(N(CCCN(C)C)C(=O)c3ccccc3C)n2)cc1
CCOC(=O)c1ccc(NC(=O)Oc2cc(C)c(Cl)cc2C(C)C)cc1
COc1ccc([N+](=O)[O-])cc1COc1ccc2c(-c3ccccc3)cc(=O)oc2c1
O=C(CSc1nccn1Cc1ccco1)Nc1ccccc1F
CCc1cc2c(N=Nc3c(O)[nH]c4ccccc34)ncnc2s1
O=C(NC(=S)Nc1ccc(CN2CCCCC2)cc1)c1cc2ccccc2o1
CC1CCCN(S(=O)(=O)c2ccc(C(=O)Nc3nnc(-c4ccncc4)o3)cc2)C1 (stereo not drawn)
CC(C)CC(=O)N1CCN(c2ccc(NC(=O)c3ccco3)cc2)CC1
Cc1cccc(N2CCN(C(=S)c3ccccc3)CC2)c1
Cc1ccc(NC(=O)COC(=O)C2C3CC4OC(=O)C2C4C3)cc1Cl (stereo not drawn)

Potency, active:
N#CC/C(N)=N/NC(=O)CCCNc1ncc(C(F)(F)F)cc1Cl 19.9 µM
O=C(CSc1nnc(-c2ccccc2)o1)Nc1ccccc1F 0.112 µM
Cc1ccc(NC(=O)NC(=O)c2ccccc2)cc1F 0.445 µM
